In the assay the target is DNA 5-C-methyltransferase (murine, Friend erythroleukemia cells) (Mus musculus, UniProt P13864 P13864:1-1620). As to the kind of experiment: same rate as unmethylated A. To be noted: protein: extract; tags: 0.3 M NaCl nuclear extract, 100,000 x g supernatant; single approx. 190 kDa species forming covalent complexes; homodimer, no analogous stem-loop; ssDNA; 5mC at 7.

This note sets out measurements from patent publication US5652105, “Substrate for detection of mammalian 5-C-DNA methyltransferase” (Health Research, Inc.).

Sequence of DNA 5-C-methyltransferase (murine, Friend erythroleukemia cells) (P13864 whole entry, one chain of several): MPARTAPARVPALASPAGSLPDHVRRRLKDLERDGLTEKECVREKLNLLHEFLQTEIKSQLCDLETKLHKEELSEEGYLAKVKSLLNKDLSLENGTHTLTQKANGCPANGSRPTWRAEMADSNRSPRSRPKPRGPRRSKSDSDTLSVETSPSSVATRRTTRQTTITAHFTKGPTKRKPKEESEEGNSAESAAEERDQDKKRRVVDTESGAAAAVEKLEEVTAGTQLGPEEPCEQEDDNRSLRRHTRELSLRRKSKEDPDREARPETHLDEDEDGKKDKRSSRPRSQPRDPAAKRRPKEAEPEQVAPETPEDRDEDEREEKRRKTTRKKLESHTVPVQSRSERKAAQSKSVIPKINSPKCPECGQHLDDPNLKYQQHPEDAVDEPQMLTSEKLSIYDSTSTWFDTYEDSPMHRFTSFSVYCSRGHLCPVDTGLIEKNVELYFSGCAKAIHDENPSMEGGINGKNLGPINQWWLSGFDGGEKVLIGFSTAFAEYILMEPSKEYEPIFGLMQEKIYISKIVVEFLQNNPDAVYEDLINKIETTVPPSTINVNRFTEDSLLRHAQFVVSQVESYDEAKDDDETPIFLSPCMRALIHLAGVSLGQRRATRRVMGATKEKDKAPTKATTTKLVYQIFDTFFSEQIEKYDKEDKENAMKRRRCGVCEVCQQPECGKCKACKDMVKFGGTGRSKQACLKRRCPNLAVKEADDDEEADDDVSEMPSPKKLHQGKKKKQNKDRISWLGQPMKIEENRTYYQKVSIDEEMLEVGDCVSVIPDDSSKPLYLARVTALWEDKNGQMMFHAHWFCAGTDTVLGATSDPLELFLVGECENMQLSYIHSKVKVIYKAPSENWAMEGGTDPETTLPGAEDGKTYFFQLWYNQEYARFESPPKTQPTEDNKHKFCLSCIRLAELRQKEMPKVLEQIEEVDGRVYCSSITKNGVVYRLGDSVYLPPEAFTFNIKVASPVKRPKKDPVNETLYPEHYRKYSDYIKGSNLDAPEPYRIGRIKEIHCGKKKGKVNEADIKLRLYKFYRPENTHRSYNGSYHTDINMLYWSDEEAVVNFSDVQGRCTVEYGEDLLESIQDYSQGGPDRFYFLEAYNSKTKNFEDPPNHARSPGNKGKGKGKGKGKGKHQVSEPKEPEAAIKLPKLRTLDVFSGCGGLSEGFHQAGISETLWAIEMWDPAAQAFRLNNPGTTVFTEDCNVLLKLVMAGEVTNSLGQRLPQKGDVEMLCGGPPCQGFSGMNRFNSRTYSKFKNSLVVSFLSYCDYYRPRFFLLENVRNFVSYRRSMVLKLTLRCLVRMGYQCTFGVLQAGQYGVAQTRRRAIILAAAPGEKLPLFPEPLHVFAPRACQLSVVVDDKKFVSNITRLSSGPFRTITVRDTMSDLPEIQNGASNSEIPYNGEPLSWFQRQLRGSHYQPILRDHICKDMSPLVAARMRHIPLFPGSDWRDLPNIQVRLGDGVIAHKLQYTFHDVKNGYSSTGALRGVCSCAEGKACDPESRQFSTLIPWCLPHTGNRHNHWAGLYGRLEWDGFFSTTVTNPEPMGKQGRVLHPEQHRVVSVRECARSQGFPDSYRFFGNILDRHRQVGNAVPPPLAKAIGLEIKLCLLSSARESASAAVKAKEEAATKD

Regarding ATTGCGCTACTCGGATCCGGCCAT, the binding signal was 1 relative to A.
